Sfp PPTase inh = qHTS Assay for Inhibitors of Bacillus subtilis Sfp phosphopantetheinyl transferase (PPTase) | Potency, µM, without a hit: largest response in the series, negative = inhibition, usual class: inhibitors | AID 1490, 2009 | 4'-phosphopantetheinyl transferase ffp (Bacillus subtilis), Q9F4F7 | Biochemical Sfp PPTase activity, qHTS | actives 3.5% (n = 310,000);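 further: the enzyme is Sfp with the accession as filed and its product quenches rhodamine fluorescence; 0% = enzyme reaction without inhibitor and -100% = no enzyme wells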
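Fluorescence-quenching assay with 15 nM Sfp, 5 uM rhodamine-CoA and 12.5 uM BHQ-2-labelled ybbR peptide in pH 7.6 Hepes/MgCl2 buffer. Enzyme was pre-incubated with compound for 15 min at room temperature. Rate was taken from the 30-min fluorescence change (525/598 nm).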
G9a block = qHTS Assay for Inhibitors of Histone Lysine Methyltransferase G9a. G9a H3K9 monomethylation, AlphaScreen, 2 h. actives 8.8% (n = 350,000). Histone-lysine N-methyltransferase EHMT2 (Homo sapiens), Q96KQ7. Potency, µM (highest dose often 102 µM), for inactives: at the top dose activity, negative = inhibition, usual class: inhibitors; further: on the % scale 0 is the no-effect control and ±100 the full control effect; nearly all actives have a fitted effect of over 75% in size
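AlphaScreen read-out: biotin-H3K9 peptide (500 nM) methylation by 20 nM enzyme with 20 uM SAM, 2 h at room temperature after 15 min compound preincubation; anti-monomethyl H3K9 antibody plus donor/acceptor beads, 10 min dark.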
VDR inhibitor = Inhibitors of the vitamin D receptor (VDR): qHTS; Vitamin D3 receptor (Homo sapiens), P11473; VDR-SRC2-3 peptide fluorescence polarization, 2 h; Potency, µM, for the others: max response, negative = inhibition, usual class: inhibitors; actives 0.93% (n = 400,000); AID 504847, 2011; further: on the % scale 0 is the no-effect control and ±100 the full control effect
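Inhibition of the VDR/SRC2-3 peptide interaction is quantified by fluorescence polarization. Compounds (23 nl, pintool) incubate with the reagents for 2 hours at ambient room temperature.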
Glioma ERSR ind = qHTS for Inducers of the Endoplasmic Reticulum Stress Response (ERSR) in Human Glioma: qHTS | U87-MG GRP78 promoter luciferase reporter, 16 h | Potency, µM, without a hit: top-dose activation, most hits filed as activators | actives 0.02% (n = 420,000); further: series mostly up to about 76 µM; % of control where 0% means no effect; nearly all actives have a fitted effect of over 35% in size
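Stably transfected U87-MG human glioma cells carrying a GRP78-based luminescent sensor were seeded at 1000 cells/well, pin-dosed with compounds and incubated 16 h. Luciferase reagent was then added, and end-point luminescence was read after 10 min at room temperature.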
12-LOX inh = Primary qHTS assay for inhibitors of human arachidonate 12S-lipoxygenase (ALOX12): Round 2; purified 12hLO, xylenol orange hydroperoxide absorbance; Potency, µM (doses to about 108 µM), inactives show at the highest dose activity change, negative = inhibition, hits mostly inhibitors; actives 1.1% (n = 580,000); further: on the % scale 0 is the no-effect control and ±100 the full control effect
Target sequence (P18054 whole entry, looked up): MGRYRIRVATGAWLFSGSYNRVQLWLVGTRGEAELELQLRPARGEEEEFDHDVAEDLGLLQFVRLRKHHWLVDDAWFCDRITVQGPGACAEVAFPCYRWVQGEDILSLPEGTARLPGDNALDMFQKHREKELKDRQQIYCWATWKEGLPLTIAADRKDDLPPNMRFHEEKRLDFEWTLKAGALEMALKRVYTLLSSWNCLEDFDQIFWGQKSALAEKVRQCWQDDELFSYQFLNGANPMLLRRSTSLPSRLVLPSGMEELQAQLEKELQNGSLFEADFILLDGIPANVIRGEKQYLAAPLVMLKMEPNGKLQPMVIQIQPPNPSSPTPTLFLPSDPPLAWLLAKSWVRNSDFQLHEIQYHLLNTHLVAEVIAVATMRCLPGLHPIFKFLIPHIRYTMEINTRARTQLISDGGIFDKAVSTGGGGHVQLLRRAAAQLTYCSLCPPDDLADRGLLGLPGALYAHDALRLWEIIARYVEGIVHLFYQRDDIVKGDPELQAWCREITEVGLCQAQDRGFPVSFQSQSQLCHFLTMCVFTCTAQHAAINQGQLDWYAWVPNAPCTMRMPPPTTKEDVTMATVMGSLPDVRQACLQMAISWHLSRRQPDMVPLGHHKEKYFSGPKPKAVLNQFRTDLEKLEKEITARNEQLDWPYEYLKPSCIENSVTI
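Hydroperoxide product was detected by ferrous iron/xylenol orange as the 573 to 405 nm absorbance ratio. Arachidonic acid at 40 uM (final) was turned over for 30 min at room temperature by 150 nM human 12hLO, pH 7.0 Hepes buffer, after 15 min compound preincubation.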
The depositor's hits bear a star; ? = inconclusive; . = no result shown; [ ] = remark or other dose. Many of the other results were omitted from the sample, so hits are more common in it than they were. The call rests on the fitted dose curve; in most records, active means well fitted curve in the direction sought with a large enough effect; inconclusive means small, poorly fitted or top-dose-only effect, or another doubt; inactive means no such curve, though single readings can be large; an effect the other way counts as inactive or inconclusive. Potency means the concentration at half of the fitted maximal effect.

SMILES	Sfp PPTase inh	G9a block	VDR inhibitor	Glioma ERSR ind	12-LOX inh
S=c1[nH]nc(COc2ccc(Cl)cc2Cl)n1-c1ccccc1	11%	10µM*	3%	-2%	?
CCC(=O)OC1(C)C(=O)C=C2C=C(CCCC(=O)OC)OC=C2C1=O (configuration not stated)	13%	.	?	-4%	?
CN1CCN(c2ncncc2-c2ccccc2Cl)CC1	13%	1%[0.501 µM]	-3%	-1%	40µM*
Cc1cc(OCC(C)C)ccc1/C(O)=C1/C(=O)C(=O)N(Cc2cccnc2)C1c1ccncc1 (configuration not stated)	3%	?	18%	0%	0%
CSC1=C(C#N)C(c2ccncc2)C(C(=O)Nc2ccccc2)=C(C)N1 (configuration not stated)	15%	25µM*	26%	0%	-6%
COCC(C)NCc1cccc(OC)c1OC (configuration not stated)	-14%	18µM*	-4%	-9%	?
Cc1c(NC2=C(Cl)C(=O)N(c3ccccc3)C2=O)c(=O)n(-c2ccccc2)n1C	?	?	?	-2%	-26%
FC(F)(F)c1ccc(/C=N/Nc2ccc(Cl)cc2)cc1	.	.	.	.	7.1µM*
CCOC(=O)Nc1ccc2c(c1)N(C(=O)CN(CC)CC)c1ccccc1CC2	0%	.	4%	-2%	0%
O=c1c2ccccc2c2ccccc2c(=O)n1-c1ccccc1	13%	50µM*	?	-3%	-5%
CCOc1cc(C(=O)OCC(=O)Nc2c(C)cccc2C)ccc1OCC(=O)N1CCOCC1	6%	24%[59 µM]	-2%	-2%	-6%
COc1ccccc1CCC(=O)N1CCN(C(=O)c2ccccc2)CC1	2%	24%	7%	-1%	119%
CN1CCCC1CCNc1nccc(-c2cnn(-c3ccccc3F)c2)n1 (configuration not stated)	.	.	.	.	37%
Cc1ccccc1CN1C(=O)C(C)S/C1=N/N=C/c1ccco1 (configuration not stated)	79µM*	.	8%	-3%	?
O=C(CCCN1C(=O)/C(=C\c2cccs2)SC1=S)Nc1ccc(O)cc1C(=O)O	7%	?	-16%	-12%	-23%
Cc1ccc2sc(C)[n+](CCC(C)S(=O)(=O)[O-])c2c1 (configuration not stated)	40µM*	-7%[59 µM]	?	-2%	?
COc1cc(NC(=O)CCS(=O)(=O)c2nc(-c3ccc4c(c3)OCO4)cc(C(F)(F)F)n2)cc(OC)c1OC	.	?	?	-4%	-14%
COc1ccc(N2CCN(C(=O)c3cn(C4CCCC4)c(=O)c4c3c3ccccc3n4C)CC2)cc1	1%	32µM*	-2%	-6%	?
Cc1cccc(OCCSc2nc(N)cc(N)n2)c1	45µM*	.	?	1%	?
CN(C)C1C(=O)C(C(N)=O)=C(O)[C@@]2(O)C(=O)C3=C(O)c4c(O)ccc(Cl)c4C(O)[C@H]3C[C@@H]12 (some centres not stated)	5%	-28%[2.33 µM]	-2%	-3%	.
COc1ccccc1-n1c(SCc2nnnn2-c2ccccc2)nnc1N1CCCCC1	.	.	.	.	3%
Cc1cc(C(=O)NC(Cc2ccccc2)C(=O)O)c(C)o1 (configuration not stated)	12%	71µM*	-10%	-2%	-9%
O=S(=O)(c1ccc(SCc2cc3c(cc2Br)OCCO3)nc1)N1CCOCC1	.	.	.	.	6%
COc1cccc(C2CC(=O)Nc3cc4c(cc32)OCCO4)c1OC(C)C (configuration not stated)	6%	45µM*	-8%	-4%	12%[57.4 µM]
CC(=O)Nc1ccc(-c2sc(Nc3cccc4ccccc34)n[n+]2-c2ccccc2)cc1	-24%	45µM*	-5%	3%	?
SMILES	Sfp PPTase inh	G9a block	VDR inhibitor	Glioma ERSR ind	12-LOX inh
CCN1C(=O)/C(=C/c2ccc(N3CCCC3)cc2)NC1=S	1%	3.2µM*	-28%	2%	?
CC(=O)Nc1ccc(NC(=O)c2nc(S(=O)(=O)Cc3ccc(F)cc3)ncc2Cl)cc1	.	?	?	-10%	-13%
COC(=O)C1=C(C)N(c2ccc(Cl)cc2)/C(=C/c2ccc(O)cc2)C1=O	4%	15%	-2%	-1%	-18%
CCCCN1C(=O)C2(CC(=O)Nc3[nH]ncc32)c2ccccc21 (configuration not stated)	.	.	.	.	28%
Cc1ccccc1-c1nc(NCc2cccnc2)c2ccccc2n1	-4%	.	?	-4%	28µM*
C=CCN1CCCN(Cc2ccc(C#N)cc2)CC1	.	.	.	.	20%
Cc1sc(-c2cscn2)cc1Br	.	.	.	.	-10%
O=S(=O)(/N=C(/NS(=O)(=O)c1ccccc1)c1ccccc1)c1ccccc1	17%	?	-3%	-1%	-4%
CC1(C)CC(=O)C2=C(C1)c1c(ccc3ccccc13)NC2c1ccc(C(=O)O)cc1 (configuration not stated)	5%	-11%	-4%	1%	?
CCOC(=O)CNC(=O)CSc1nc(-c2ccccc2)ns1	18µM*	10µM*	?	10%	-28%
COc1ccc(C(=S)N2CCOCC2)cc1OC(=O)c1ccccc1	56µM*	10µM*	-10%	-5%	?
CC(C)[C@H](NS(=O)(=O)c1ccc2c(c1)OCCO2)C(=O)OCC(=O)Nc1ccccc1Cl	13%	20%[59 µM]	2%	-1%	-11%
Fc1ccc(-c2nc(CSc3ccc4c(c3)OCCO4)cs2)cc1	.	.	.	.	-49%
O=c1[nH]c(SCc2cccc(Cl)c2)nc2c1CCC2	.	-45%[59 µM]	14%	.	?
COc1cccc(CN2CCCC(N3CCc4ccccc4C3)C2)c1O (configuration not stated)	1%	?	31%	-1%	-5%
COc1ccc(Cl)cc1-n1ccc2c(cnc3nc(C(F)(F)F)nn32)c1=O	.	.	.	.	15%
COC(=O)Nc1ccc(CNC(=O)c2ccccc2C(=O)c2ccccc2)cc1	.	.	.	.	11%
COc1cc(CNCCO)cc(Cl)c1OCc1ccc(Cl)cc1Cl	20µM*	-40%[59 µM]	15%	-7%	?
O=C(OCC1OC(OC(=O)c2cc(O)c(O)c(OC(=O)c3cc(O)c(O)c(O)c3)c2)[C@@H](OC(=O)c2cc(O)c(O)c(OC(=O)c3cc(O)c(O)c(O)c3)c2)C(OC(=O)c2cc(O)c(O)c(OC(=O)c3cc(O)c(O)c(O)c3)c2)C1OC(=O)c1cc(O)c(O)c(OC(=O)c2cc(O)c(O)c(O)c2)c1)c1cc(O)c(O)c(OC(=O)c2cc(O)c(O)c(O)c2)c1 (some centres not stated)	11µM*	?	13µM*	-12%	.
Cc1ccc(-c2nc(C(=O)NC3CCCCCC3)no2)cc1	.	.	79µM*	5%	460%
[O-]c1n[n+](-c2ccc(Cl)cc2Cl)cc2ccccc12	-12%	?	12%	-2%	-8%
Cc1ccc(C)c(C(=O)COC(=O)CNS(=O)(=O)c2ccccc2)c1	5%	71µM*	2%	-4%	?
Cc1nc2ccccc2c(Cl)c1C/C=C/Cl	.	.	.	.	3%
N#Cc1cccc(-c2cncnc2NCc2cccnc2)c1	-2%	13%[0.501 µM]	-9%	-2%	?

Bioassay records deposited in PubChem by National Center for Advancing Translational Sciences (NCATS).
